Source: PubChem BioAssay
Activity calls are given as the source filed them. How the calls were made is not given here.

What follows are compounds tested against Pantothenate synthetase (Mycobacterium tuberculosis (strain ATCC 25618 / H37Rv)) (UniProt P9WIL5) (assay: Recombinant Mtb pantothenate synthetase (PanC) inhibitors, coupled enzyme, confirmatory (AID 375;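 further: 0% = full reaction with vehicle and 100% = no enzyme background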)). Settings: coupled enzyme assay; at 10 µM, stronger effect = higher value.
Sequence of Pantothenate synthetase (Mycobacterium tuberculosis (strain ATCC 25618 / H37Rv)) (P9WIL5 whole entry, looked up): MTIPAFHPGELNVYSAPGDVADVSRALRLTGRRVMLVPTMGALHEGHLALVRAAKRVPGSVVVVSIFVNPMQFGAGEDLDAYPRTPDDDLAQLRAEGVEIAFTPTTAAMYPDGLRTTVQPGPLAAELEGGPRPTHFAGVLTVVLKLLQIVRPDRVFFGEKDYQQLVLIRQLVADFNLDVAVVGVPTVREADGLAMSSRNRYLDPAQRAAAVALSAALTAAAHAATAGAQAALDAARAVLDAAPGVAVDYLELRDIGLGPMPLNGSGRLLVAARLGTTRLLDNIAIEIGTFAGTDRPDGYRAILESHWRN
With COc1ccccc1NC(=O)CSc1nnnn1-c1ccc2c(c1)OCO2 the inhibition was 0% (inactive). In the case of Cc1nc2ccccn2c(=O)c1CCN1CCC(C(=O)c2ccc(F)cc2)CC1, the inhibition is reported as 0% (inactive). With CCCCC(=O)NCCNc1nc2c(c(=O)n(C)c(=O)n2C)n1Cc1ccccc1 the inhibition was 0% (inactive). For CC(=O)Nc1ccc(S(=O)(=O)NCc2cn3c(C)csc3n2)cc1, the inhibition was 0% (inactive). In the case of O=c1c2ccccc2nc(-c2cccc(Cl)c2)n1O, the inhibition is reported as 4% (inactive). With CC(C(=O)N1CC2(C)CC1CC(C)(C)C2)N1C(=O)c2ccccc2C1=O (stereo not given) the inhibition was 8% (inactive). In the case of CCc1nc(C)ccc1OCC(=O)O, the inhibition is reported as 3% (inactive). With COc1ccc(N2CCN(Cc3nc(-c4ccc(Cl)cc4Cl)no3)CC2)cc1 the inhibition was 6% (inactive). In the case of O=C(NCC(=O)N(c1cccnc1)C(C(=O)NC1CCCCC1)c1cccnc1)c1ccco1 (stereo not given), the inhibition is reported as 0% (inactive). In the case of Cc1nc2c(-c3ccc(F)cc3)c(C)nn2c(C)c1CCC(=O)NC(C)CCc1ccco1 (stereo not given), the inhibition is reported as 0% (inactive). Cc1ccc(C(O)c2nc3ccccc3n2C(C)C)cc1 (stereo not given) was tested, and the inhibition was 0% (inactive). In the case of N#CC(C(=O)CCN1C(=O)C2CC=CCC2C1=O)c1nc2ccccc2[nH]1 (stereo not given), the inhibition is reported as 0% (inactive). For Cc1cc(-c2ccccc2)nnc1NCCN1CCOCC1, the inhibition was 0% (inactive). In the case of CC(C)c1ccc(C(O)c2cnc(C(C)C)n2C)cc1 (stereo not given), the inhibition is reported as 1% (inactive). C[C@@H]1C[C@H]2[C@@H]3CCC4=CC(=O)C=C[C@]4(C)[C@@]3(F)[C@@H](O)C[C@]2(C)[C@@]1(O)C(=O)COP(=O)(O)O was tested, and the inhibition was 5% (inactive). CN1CCN(C(=O)NC2CCCN2S(=O)(=O)c2ccc(Cl)cc2)CC1 (stereo not given) was tested, and the inhibition was 0% (inactive). With CCc1ccccc1NC(=O)CSc1ncn[nH]1 the inhibition was 0% (inactive). COc1ccc(S(=O)(=O)N(C)C2CCN(C)CC2)cc1 was tested, and the inhibition was 0% (inactive). For COc1ccc(-n2c(Cc3cccn3C)nnc2SCC(=O)Nc2ccc(Cl)cc2)cc1, the inhibition was 0% (inactive). For COc1ccc(-c2cc(C(F)(F)F)n3ncc(C(=O)NCC4CCCO4)c3n2)cc1 (stereo not given), the inhibition was 0% (inactive). With COc1ccc(CNC(=O)c2cc(-c3ccc(OC)c(OC)c3)on2)cc1 the inhibition was 3% (inactive). For O=C1CSC(c2cn(-c3ccccc3)nc2-c2ccccc2)N1Cc1ccco1 (stereo not given), the inhibition was 4% (inactive). For O=C(NCCSc1c[nH]c2ccccc12)c1ccco1, the inhibition was 0% (inactive). With Cc1ccc(S(=O)(=O)N2CCC(C(=O)N[C@@H](Cc3ccccc3)C(=O)O)CC2)cc1 the inhibition was 0% (inactive). O=C(CCc1nc2ccccc2[nH]1)Nc1ccc2c(c1)OCO2 was tested, and the inhibition was 0% (inactive). With O=S(=O)(c1ccc(Br)s1)N1CCCCC1 the inhibition was 0% (inactive). With O=C(OCc1nnc(-c2ccc(Cl)cc2)o1)c1ccc(=O)n(Cc2ccccc2)n1 the inhibition was 0% (inactive). With Cc1ccc(C2N(c3ccc(Cl)c(Cl)c3)C(=O)C3CCCN32)o1 (stereo not given) the inhibition was 6% (inactive). For O=C1c2ccccc2C(Nc2ccc(F)c(Cl)c2)N1Cc1ccco1 (stereo not given), the inhibition was 3% (inactive). In the case of CC(=O)Nc1ccc(S(=O)(=O)NCc2csc(-c3cccnc3)n2)cc1, the inhibition is reported as 0% (inactive). With Cc1cccc(-n2c(SCc3cc(=O)n4ccsc4n3)nc3ccccc32)c1 the inhibition was 0% (inactive). CCc1nnc2sc(-c3cc(-c4ccccc4)nc4ccccc34)nn12 was tested, and the inhibition was 3% (inactive). In the case of CC(C[N+](C)(C)C)OC(N)=O (stereo not given), the inhibition is reported as 0% (inactive). For CN1C(=O)C(CC(=O)N2CCN(C(c3ccccc3)c3ccccc3)CC2)N(C)C1=O (stereo not given), the inhibition was 0% (inactive). COc1ccc(S(=O)(=O)Cc2ccc(C(=O)N3CCN(c4ccccc4)CC3)o2)cc1 was tested, and the inhibition was 0% (inactive). For O=C(C1CCN(S(=O)(=O)c2cccc3cccnc23)CC1)N1CCN(C2CCCCC2)CC1, the inhibition was 0% (inactive). CN(C)c1cc(NC(=O)CN2CCOCC2)c2ccccc2n1 was tested, and the inhibition was 3% (inactive). In the case of Cc1ccc(S(=O)(=O)N(C)CC(=O)NC2CCCC2)cc1, the inhibition is reported as 0% (inactive). For O=C(NCN1CCCCC1)c1cccnc1, the inhibition was 0% (inactive). For Cc1csc(SCC(=O)NC(=O)NCc2ccccc2)n1, the inhibition was 9% (inactive).
